What was measured:
Assay in all cases: log2 ratio of Biotin-Ahx-Ub-VS probe labelling (fragment/DMSO); higher = less target engagement (more negative = stronger competition), active = hit call of the paper (q ≤ 0.05, log2 ratio ≤ -1)
Details in all cases: compound concentration: 200 uM; treatment time: 3 h
[1] = target: T1, USP19 (UniProt O94966)
T1 sequence (whole entry): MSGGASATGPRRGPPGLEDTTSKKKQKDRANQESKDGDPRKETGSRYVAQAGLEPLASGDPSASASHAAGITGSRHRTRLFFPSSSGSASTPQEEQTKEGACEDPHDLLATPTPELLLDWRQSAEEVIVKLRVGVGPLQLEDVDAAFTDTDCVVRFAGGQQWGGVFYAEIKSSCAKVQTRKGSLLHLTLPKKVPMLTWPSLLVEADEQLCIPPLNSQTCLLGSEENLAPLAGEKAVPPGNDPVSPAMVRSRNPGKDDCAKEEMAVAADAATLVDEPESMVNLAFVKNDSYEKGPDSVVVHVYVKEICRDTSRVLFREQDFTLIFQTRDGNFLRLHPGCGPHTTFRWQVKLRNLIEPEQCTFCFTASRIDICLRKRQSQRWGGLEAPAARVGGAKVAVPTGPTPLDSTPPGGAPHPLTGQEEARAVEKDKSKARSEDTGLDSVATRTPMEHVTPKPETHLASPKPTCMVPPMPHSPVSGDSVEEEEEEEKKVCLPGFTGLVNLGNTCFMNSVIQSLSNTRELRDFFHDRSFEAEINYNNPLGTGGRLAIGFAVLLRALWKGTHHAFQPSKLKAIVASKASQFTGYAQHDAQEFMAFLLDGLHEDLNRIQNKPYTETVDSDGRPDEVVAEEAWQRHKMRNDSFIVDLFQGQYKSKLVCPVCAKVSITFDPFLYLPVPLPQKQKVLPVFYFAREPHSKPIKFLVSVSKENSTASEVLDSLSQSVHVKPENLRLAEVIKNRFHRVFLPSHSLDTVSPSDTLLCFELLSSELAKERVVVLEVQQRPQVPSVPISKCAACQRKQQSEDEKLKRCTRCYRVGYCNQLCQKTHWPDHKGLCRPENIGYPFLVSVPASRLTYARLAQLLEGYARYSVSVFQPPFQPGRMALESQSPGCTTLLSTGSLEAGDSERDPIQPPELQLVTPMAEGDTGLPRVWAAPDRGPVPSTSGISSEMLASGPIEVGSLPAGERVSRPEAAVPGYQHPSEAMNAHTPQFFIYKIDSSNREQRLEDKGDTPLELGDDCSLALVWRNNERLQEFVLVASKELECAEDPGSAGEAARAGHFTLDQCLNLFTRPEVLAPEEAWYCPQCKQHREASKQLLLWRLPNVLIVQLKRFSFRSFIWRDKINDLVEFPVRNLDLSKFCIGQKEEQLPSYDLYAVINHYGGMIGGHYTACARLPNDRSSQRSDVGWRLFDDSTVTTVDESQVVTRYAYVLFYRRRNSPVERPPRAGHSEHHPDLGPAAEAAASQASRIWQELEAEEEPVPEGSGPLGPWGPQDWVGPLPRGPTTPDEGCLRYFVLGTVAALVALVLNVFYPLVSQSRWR
Method in brief: (§1)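 The table lists average log2 ratios of fragment over vehicle, from an unpaired t-test on global-median-normalised Spectronaut label-free quantities. Proteins with ≥2 unique peptides were used. Samples were HEK293T lysate (495 µg) treated in triplicate with fragment at 200 µM or vehicle for 3 h, then with Biotin-Ahx-Ub-VS (0.5 µM final) for 1 h, with labelled DUBs NeutrAvidin-enriched and run by diaPASEF LC-MS/MS.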

[2] = target: T2, USP22 (UniProt Q9UPT9)
T2 sequence (whole entry): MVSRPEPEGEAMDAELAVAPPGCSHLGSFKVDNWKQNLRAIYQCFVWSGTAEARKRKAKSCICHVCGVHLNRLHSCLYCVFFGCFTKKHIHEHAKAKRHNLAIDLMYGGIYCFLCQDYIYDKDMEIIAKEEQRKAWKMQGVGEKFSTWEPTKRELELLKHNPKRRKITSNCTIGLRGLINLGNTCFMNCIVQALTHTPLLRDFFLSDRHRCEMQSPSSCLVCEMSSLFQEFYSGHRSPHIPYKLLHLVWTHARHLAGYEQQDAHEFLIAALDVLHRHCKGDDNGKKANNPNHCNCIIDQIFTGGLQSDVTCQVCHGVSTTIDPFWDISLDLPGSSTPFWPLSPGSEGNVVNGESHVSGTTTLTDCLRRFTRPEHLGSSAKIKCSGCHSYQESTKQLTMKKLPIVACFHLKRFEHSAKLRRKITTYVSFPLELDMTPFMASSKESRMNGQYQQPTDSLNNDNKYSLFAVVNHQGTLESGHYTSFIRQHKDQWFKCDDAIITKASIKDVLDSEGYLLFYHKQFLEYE
Method in brief: as §1

[3] = target: USP24 (UniProt Q9UPU5)
Method in brief: as §1

[4] = target: T3, USP25 (UniProt Q9UHP3)
T3 sequence (whole entry): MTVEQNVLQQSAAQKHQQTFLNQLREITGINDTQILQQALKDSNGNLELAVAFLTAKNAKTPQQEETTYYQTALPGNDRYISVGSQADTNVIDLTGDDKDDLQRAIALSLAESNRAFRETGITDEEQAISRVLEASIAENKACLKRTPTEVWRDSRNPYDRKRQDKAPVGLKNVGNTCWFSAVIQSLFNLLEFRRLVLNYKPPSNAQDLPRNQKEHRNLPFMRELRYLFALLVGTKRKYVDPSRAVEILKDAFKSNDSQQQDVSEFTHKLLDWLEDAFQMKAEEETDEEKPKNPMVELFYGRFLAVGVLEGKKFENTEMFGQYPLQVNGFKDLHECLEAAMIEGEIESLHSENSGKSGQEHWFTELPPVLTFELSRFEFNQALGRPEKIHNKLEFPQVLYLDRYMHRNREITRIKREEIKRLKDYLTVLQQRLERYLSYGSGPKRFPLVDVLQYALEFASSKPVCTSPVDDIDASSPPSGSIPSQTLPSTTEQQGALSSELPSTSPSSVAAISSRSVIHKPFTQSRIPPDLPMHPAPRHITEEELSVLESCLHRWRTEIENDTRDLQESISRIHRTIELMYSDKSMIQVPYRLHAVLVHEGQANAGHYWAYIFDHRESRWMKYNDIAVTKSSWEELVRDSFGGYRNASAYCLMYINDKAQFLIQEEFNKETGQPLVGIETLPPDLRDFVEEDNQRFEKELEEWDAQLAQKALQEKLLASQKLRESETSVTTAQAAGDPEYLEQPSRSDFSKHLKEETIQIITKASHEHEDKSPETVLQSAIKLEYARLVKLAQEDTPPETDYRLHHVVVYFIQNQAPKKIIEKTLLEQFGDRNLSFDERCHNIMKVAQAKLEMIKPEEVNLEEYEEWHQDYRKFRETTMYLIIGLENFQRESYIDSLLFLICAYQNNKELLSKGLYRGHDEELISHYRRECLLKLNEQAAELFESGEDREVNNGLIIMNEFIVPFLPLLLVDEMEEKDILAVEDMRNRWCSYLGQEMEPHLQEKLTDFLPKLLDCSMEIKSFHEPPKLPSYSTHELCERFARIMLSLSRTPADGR
Method in brief: as §1

[5] = target: T4, USP28 (UniProt Q96RU2)
T4 sequence (whole entry): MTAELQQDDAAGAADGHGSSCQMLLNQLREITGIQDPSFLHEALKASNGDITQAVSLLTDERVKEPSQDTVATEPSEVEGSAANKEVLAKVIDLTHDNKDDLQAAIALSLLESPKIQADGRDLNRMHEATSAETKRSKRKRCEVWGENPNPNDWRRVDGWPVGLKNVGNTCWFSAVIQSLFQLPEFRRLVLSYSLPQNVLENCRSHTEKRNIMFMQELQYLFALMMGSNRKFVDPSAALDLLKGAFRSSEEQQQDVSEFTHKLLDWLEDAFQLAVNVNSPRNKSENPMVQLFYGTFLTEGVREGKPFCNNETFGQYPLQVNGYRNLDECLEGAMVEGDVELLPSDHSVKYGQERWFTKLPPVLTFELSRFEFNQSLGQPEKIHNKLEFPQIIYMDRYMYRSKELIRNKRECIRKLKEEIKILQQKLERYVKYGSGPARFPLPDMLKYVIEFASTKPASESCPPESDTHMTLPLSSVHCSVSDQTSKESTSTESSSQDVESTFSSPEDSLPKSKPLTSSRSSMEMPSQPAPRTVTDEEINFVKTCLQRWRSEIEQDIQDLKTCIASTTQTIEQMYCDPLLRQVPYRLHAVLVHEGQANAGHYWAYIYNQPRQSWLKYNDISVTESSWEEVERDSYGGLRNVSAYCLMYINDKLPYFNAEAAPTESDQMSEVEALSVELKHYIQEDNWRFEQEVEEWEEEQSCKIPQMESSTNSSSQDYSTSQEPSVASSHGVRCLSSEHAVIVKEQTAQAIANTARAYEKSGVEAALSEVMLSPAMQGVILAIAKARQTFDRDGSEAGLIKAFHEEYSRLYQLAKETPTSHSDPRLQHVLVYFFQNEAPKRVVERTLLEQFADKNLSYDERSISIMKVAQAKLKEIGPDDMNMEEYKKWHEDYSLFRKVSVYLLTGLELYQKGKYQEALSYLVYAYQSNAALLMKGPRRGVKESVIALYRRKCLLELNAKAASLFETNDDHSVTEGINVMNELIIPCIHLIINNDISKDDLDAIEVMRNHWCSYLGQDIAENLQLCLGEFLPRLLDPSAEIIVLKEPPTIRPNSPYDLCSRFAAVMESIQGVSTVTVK
Method in brief: as §1

Measured: log2 ratio of Biotin-Ahx-Ub-VS probe labelling

Sequence of USP24 (Q9UPU5 whole entry): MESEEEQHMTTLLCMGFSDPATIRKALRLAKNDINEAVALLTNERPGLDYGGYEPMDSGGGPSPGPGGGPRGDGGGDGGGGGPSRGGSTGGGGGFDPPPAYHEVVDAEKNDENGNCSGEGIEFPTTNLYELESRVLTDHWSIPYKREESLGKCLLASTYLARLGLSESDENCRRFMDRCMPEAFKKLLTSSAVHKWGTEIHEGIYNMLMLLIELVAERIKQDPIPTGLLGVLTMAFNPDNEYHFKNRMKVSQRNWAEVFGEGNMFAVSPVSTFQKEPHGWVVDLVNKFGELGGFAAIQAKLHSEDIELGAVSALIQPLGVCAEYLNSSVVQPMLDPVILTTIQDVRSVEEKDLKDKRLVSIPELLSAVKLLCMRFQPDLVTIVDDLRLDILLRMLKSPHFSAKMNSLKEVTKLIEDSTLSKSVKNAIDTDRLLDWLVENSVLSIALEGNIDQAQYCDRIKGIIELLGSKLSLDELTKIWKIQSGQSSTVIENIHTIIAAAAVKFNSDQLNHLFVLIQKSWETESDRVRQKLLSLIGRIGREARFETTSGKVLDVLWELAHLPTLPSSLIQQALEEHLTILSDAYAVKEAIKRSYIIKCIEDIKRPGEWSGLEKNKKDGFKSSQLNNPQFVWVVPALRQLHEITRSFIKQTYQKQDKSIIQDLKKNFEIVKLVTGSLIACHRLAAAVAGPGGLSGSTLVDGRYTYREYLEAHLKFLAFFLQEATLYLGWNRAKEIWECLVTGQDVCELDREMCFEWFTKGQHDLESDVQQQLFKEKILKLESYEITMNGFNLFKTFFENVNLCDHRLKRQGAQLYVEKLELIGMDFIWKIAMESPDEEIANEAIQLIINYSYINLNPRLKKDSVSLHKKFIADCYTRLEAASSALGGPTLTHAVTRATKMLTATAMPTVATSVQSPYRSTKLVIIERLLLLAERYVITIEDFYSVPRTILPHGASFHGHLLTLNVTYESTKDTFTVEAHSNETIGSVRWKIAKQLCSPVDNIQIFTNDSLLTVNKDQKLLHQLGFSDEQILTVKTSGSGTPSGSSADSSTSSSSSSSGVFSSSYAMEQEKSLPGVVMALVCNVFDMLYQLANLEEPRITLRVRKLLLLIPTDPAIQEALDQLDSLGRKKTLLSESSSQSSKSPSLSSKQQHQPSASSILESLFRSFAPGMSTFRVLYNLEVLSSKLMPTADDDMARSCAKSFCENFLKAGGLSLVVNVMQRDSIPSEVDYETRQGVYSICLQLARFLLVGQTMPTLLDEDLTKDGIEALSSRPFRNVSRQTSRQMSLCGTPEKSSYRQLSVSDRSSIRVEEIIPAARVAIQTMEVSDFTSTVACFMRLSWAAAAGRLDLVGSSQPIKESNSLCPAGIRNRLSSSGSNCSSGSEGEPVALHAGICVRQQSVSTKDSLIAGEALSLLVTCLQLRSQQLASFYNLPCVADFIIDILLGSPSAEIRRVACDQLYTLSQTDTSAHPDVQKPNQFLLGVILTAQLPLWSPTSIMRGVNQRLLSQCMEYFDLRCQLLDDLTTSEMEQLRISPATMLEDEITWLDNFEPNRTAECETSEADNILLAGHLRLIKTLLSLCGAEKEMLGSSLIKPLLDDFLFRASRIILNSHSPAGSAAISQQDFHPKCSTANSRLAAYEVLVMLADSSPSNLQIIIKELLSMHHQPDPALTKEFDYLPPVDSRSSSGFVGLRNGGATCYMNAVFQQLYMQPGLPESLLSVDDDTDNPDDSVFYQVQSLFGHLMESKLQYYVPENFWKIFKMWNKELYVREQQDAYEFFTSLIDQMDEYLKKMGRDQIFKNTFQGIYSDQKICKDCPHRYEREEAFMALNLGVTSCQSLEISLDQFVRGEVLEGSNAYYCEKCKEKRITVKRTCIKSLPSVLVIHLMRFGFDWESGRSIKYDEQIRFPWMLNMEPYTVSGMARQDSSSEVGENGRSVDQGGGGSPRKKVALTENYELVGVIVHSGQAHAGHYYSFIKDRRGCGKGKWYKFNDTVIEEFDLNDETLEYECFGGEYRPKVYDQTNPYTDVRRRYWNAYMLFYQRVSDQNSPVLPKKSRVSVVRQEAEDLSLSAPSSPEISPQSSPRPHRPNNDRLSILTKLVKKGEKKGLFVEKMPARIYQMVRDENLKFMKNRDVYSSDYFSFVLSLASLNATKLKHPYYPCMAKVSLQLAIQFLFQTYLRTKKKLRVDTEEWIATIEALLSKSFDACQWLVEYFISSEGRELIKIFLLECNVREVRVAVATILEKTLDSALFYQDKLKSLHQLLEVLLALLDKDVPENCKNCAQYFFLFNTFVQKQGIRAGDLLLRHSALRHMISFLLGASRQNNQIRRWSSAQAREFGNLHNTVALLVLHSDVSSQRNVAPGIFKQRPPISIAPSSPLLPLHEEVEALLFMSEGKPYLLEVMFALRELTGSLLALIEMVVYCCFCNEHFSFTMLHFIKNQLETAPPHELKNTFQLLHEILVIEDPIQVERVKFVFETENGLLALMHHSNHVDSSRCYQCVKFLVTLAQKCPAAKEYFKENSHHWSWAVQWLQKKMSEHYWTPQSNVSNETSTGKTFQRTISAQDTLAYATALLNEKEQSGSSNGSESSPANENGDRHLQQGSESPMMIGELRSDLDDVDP

O=C(CCl)NCc1cccc(N2CCCC2=O)c1
inactive: [1] 0.025 | [2] 0.303 | [3] 0.00291 | [4] -0.383 | [5] -0.252
